# Measurements from PubChem BioAssay AID504332 (National Center for Advancing Translational Sciences (NCATS), 2011).
# In all, about 350,000 compounds went through this assay and about 31,000 (8.9%) were called active. Not shown: some 15% with an inconclusive outcome. Only a selection was taken, and actives are over-represented in it overall. Values without a mark were called inactive. Calls follow the shape of the dose curve; as a rule, active = well fitted inhibition curve with a large enough effect; inconclusive = small, poorly fitted or top-dose-only effect; inactive = no such curve, though single readings can be large or run the other way.
# Molecular target: Histone-lysine N-methyltransferase EHMT2 (Homo sapiens) (UniProt Q96KQ7)
# Assay: qHTS Assay for Inhibitors of Histone Lysine Methyltransferase G9a; also: nearly all actives have a fitted effect of over 75% in size
# Details: G9a H3K9 monomethylation, AlphaScreen, 2 h; series mostly up to 59 µM; activity, negative = inhibition: at the top concentration
# Summary of the method: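 Methyltransferase reactions run at room temperature for 2 h (20 nM enzyme, 500 nM biotin-H3K9 peptide, 20 uM SAM) after a 15 min compound preincubation; product detected by AlphaScreen beads and anti-H3K9me1 antibody.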
# % is scaled to controls: 0 for no effect and ±100 for the full control effect; potency is read from the fitted curve at half-maximal effect.
# Histone-lysine N-methyltransferase EHMT2 (Homo sapiens), sequence (Q96KQ7 913-1193 limits assumed): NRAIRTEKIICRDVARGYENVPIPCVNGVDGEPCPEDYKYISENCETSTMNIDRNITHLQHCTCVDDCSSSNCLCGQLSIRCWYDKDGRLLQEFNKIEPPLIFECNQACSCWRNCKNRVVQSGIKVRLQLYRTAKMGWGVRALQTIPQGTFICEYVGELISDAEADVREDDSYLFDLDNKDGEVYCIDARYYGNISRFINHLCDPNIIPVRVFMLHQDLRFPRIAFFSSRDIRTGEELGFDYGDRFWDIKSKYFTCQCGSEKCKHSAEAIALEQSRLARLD
Structure (SMILES),"activity, negative = inhibition",Potency
C/C=C/C=N/NC(=O)c1ccncc1,3.78% [at 12.7 µM],–
O=[N+]([O-])c1ccc(N2CCNCC2)cc1NCc1cccnc1,1.92%,–
CCCC1=Nc2cc(C(=O)NCCN3CCCC3)ccc2Sc2ccccc21,–,79.4 µM (active)
CC1CCCCN1Cc1c(O)ccc2c(=O)c(-c3cccc(Cl)c3)c(C(F)(F)F)oc12 (stereo unspecified),-1.19%,–
COc1ccc(S(=O)(=O)N2CCCCCC2)cc1C(=O)N(C)Cc1cccc(OC)c1OC,-29.7% [at 102 µM],–
COc1ccc(NS(=O)(=O)c2ccc(NC(=S)NC(=O)CC(C)C)cc2)cc1,-29.8% [at 12.7 µM],–
Cc1ccc(CN(Cc2cccnc2)C(=S)Nc2cc(Cl)ccc2C)cc1,4.45% [at 102 µM],–
Cc1ccc(Nc2c(-c3ccc(C)s3)nc3ccccn23)cc1,-27%,–
CCOC(=O)c1ccc(NC(=O)Cn2cc(S(=O)(=O)Cc3ccccc3F)c3ccccc32)cc1,-3.92%,–
Oc1ccccc1-c1nc(/C=C/c2ccc(F)cc2)no1,-6.97%,–
COc1ccc(-c2noc(CSc3nc4ccc(C)cc4[nH]3)n2)cc1,4.71%,–
COc1cc(/C=N/Nc2ccc(C)cc2)cc(Br)c1O,–,3.98 µM (active)
COc1ccc(OCc2n[nH]c(=S)n2N)cc1,–,1.78 µM (active)
COc1ccc(-c2sc3ccc(OC)cc3c2C#Cc2ccccn2)cc1,-2.78% [at 0.501 µM],–
COc1ccc(CNC(=O)Cn2nnc(-c3ccc(S(C)(=O)=O)cc3)n2)cc1,-16.3%,–
CCOC(=O)c1cccc(NC(=O)C2CCN(c3ncnc4c3nc3n4CCCCC3)CC2)c1,8.88% [at 102 µM],–
O=C(Nc1ccccc1)N1CCN(C2c3ccccc3-c3ccccc32)CC1,9.14% [at 102 µM],–
CC1CC(C)CN(c2ccc(S(=O)(=O)N3CCOCC3)cc2)C1 (stereo unspecified),-7.51% [at 12.7 µM],–
CC1CN(C(=O)COC(=O)c2cccc(NS(=O)(=O)c3ccccc3)c2)CC(C)O1 (stereo unspecified),3.95% [at 0.501 µM],–
CCC(CC)c1nnc(NC(=O)/C=C/c2ccco2)s1,11.7%,–
CN(C(=O)c1ccc2c(c1)N(Cc1cccc(Cl)c1)C(=O)c1ccccc1S2=O)C1CCCCC1 (stereo unspecified),-25.6%,–
CCOCCn1ccc2c(OCC(=O)NCc3ccc(C)cc3)cccc2c1=O,-1.84%,–
Cc1ccc(Cl)cc1N1CCN(C(=O)CN2C(=O)COc3ccc(S(=O)(=O)N4CCOCC4)cc32)CC1,0.165%,–
Cc1ccc(S(=O)(=O)N2CCN(C(=O)CSc3cc(C)ccc3C)CC2)c(C)c1,39.7% [at 102 µM],–
COc1ccccc1C(=O)N1CCN=C1SCc1cccnc1,4.75% [at 12.7 µM],–
Cc1ccc(F)cc1S(=O)(=O)Nc1cccc(C(=O)N2CCCC(C(N)=O)C2)c1 (stereo unspecified),-6.54%,–

Structure (SMILES),"activity, negative = inhibition",Potency
O=C(O)c1ccc(Nc2nc(-c3ccccc3)c3cc(Br)ccc3n2)cc1,-2.63%,–
CCOC(=O)N1CCN(C(=O)C(=O)Nc2sc3c(c2C#N)CC(C)(C)OC3)CC1,–,12.6 µM (active)
O=C(COc1ccccc1Cl)N1N=C(c2cccs2)CC1c1ccco1 (stereo unspecified),-17.2% [at 12.7 µM],–
CN(C(=O)c1ccccn1)c1nnc(-c2ccccn2)s1,–,70.8 µM (active)
O=C(CSc1nc(Nc2ccccc2)nc(N2CCOCC2)n1)Nc1cc(Cl)ccc1O,–,50.1 µM (active)
Cc1c(CNC(C)c2ccccc2)c(C(=O)O)c(C)n1Cc1c(F)cccc1Cl (stereo unspecified),-5.36%,–
CC1CN(C(=O)CN2C(=O)NC(C)(c3ccccc3)C2=O)CC(C)O1 (stereo unspecified),5.65% [at 2.33 µM],–
COc1cc(OC)c(NC(=O)c2cc(S(=O)(=O)N3CCCC3)cn2C)cc1Cl,-6.04%,–
Cc1ccc(N/C=C/C(=O)c2ccccc2)cc1C,-10.2%,–
O=C(c1ccccc1)c1ccc(OC(=O)N2CCCC2)cc1,-2.47%,–
CC(=O)N1CCCc2cc(S(=O)(=O)N3CCC(C(=O)NCc4ccc(C)cc4)CC3)ccc21,14.7%,–
CCOC(=O)c1cc(=O)c2ccc(OCc3ccccc3)cc2o1,-4.05% [at 102 µM],–
COc1ccc(C(=O)Nc2ccc(C3(C#N)CCCC3)cc2)cc1OC,5.57% [at 0.501 µM],–
CCc1ccc(Nc2nnc(SCC(=O)c3ccc4c(c3)NC(=O)CO4)s2)cc1,–,15.8 µM (active)
OCCCNC(c1ccccc1)c1ccc(O)cc1 (stereo unspecified),–,11.2 µM (active)
CC(=O)c1ccc(NC(=O)C2CCN(S(=O)(=O)c3c(C)noc3/C=C/c3ccc(C)cc3)CC2)cc1,6.83%,–
c1ccc(CSc2nnc(-c3ccco3)c(-c3ccco3)n2)cc1,–,6.31 µM (active)
CCc1ccc(-c2nn(-c3ccccc3C)cc2C(=O)N2CCN(C3CCS(=O)(=O)C3)CC2)cc1 (stereo unspecified),5.96% [at 12.7 µM],–
CC(C)(C)c1cc(P(=O)(c2ccccc2)c2ccccc2)ccc1O,3.56% [at 102 µM],–
CSc1ccc(Cl)c(C(=O)OCC(=O)N2CCNC2=O)c1,11.9% [at 12.7 µM],–
COc1ccc(C(CNC(=O)c2ccc(S(=O)(=O)Nc3ccccc3C)cc2)N2CCOCC2)cc1 (stereo unspecified),19% [at 2.33 µM],–
CCC(Sc1nnc(-c2ccc(OC)cc2)c(-c2ccc(OC)cc2)n1)C(=O)NC1CCCCC1 (stereo unspecified),6.11%,–
Clc1ccccc1-c1cc(COc2ccc3ccccc3c2)no1,22%,–
Cc1cc(=O)c2cc(C(=O)Nc3cccc(C)c3C)ccc2[nH]1,-8.29%,–
Cc1ccc(CCNC(=O)C2CCN(c3nnc(-n4cccc4CNc4ccc(C)cc4)s3)CC2)cc1,-6.97%,–
